This is a sample that favours compounds with a hit; in the whole collection about 4.5% have one here.
GDH-TPI counter – GDH-TPI coupling enzyme inhibitors, primary screen, artefact control for M. tuberculosis FBA inhibitor project, biochemical, absorbance, full deck. GDH-TPI coupled enzyme counterscreen, NADH absorbance. inhibition, % at 4.8 µM. hit rate 1.2% among 360,000; in the data active = inhibition above about 30%
Mtb FBA inh – Mtb FBA enzyme inhibitors, primary screen, biochemical, fluorescence, strain H37Rv; hit rate 2.3% among 360,000; purified M. tuberculosis FBA, fluorescence read-out; inhibition, % at 1 µM; Fructose-bisphosphate aldolase (Mycobacterium tuberculosis (strain ATCC 25618 / H37Rv)), …; AID 588726, 2011; in the data active = inhibition above about 27%
BJeLR viability – MLPCN primary cell-based screen for lethality selective to Ras in HRASV12 cells | BJeLR (HRASV12) viability, CellTiter-Glo ATP luminescence, 48 h | inhibition, % (concentration not given with the values) | hit rate 0.17% among 300,000 | AID 1554, 2009; in the data active = inhibition above about 50%; inconclusive = no clear call, values can overlap the other calls
PrPC TRFRET – inhibitors of human cell surface prion protein PrPC, primary screen, cell-based, TR-FRET. Major prion protein (Homo sapiens), P04156. TR-FRET read-out. inhibition, % at 13.8 µM. hit rate 0.43% among 370,000; in the data active = inhibition above about 24%
PrP 5UTR inh – inhibition of PrP 5' UTR reporter expression. cell-based PrP 5' UTR mRNA reporter, plate reader. inhibition, % (test concentration not listed). hit rate 0.35% among 340,000. AID 488862, 2010; in the data active = inhibition above about 52%
PfHsp40 yeast – rescue of yeast from PfHsp40 toxicity, primary screen, S. cerevisiae, ATP luminescence; AID 504582, 2011; growth rescue, % at 12.5 µM; hit rate 0.68% among 340,000; S. cerevisiae expressing PfHsp40, growth rescue; in the data active = growth rescue above about 28%, passing the limit was not always enough; inconclusive = no clear call, values can overlap the other calls;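 also: yeast W303a lacking pdr1 and pdr3 grown in galactose medium; growth measured after three days at 30 °C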
PrPC confirm – confirmation of inhibitors of cell surface human prion protein, confirmation, cell-based, TR-FRET | cell surface PrPC level | hit rate 65% among 1,500 | inhibition, % at 13.8 µM | shares compounds with PrPC TRFRET; in the data active = inhibition above about 25%
LD9 tox – cytotoxicity in LD9 cells, cytotoxicity control for cell surface PrPc inhibitor project, cell-based, luminescence, high throughput; shares compounds with PrPC TRFRET; luminescence viability; inhibition, % at 13.8 µM; hit rate 29% among 1,500; AID 743201, 2013; in the data active = inhibition above about 9.5%
Large screens that a line does not name were inactive (follow-up assays come after a bar, where shown).

Cc1c(CNCCc2ccccc2Cl)c(C(=O)O)c(C)n1-c1ccccc1	none
O=C(NCC1CCCO1)c1nn2c(C(F)(F)F)cc(-c3ccc(Br)o3)nc2c1Br (stereo not given)	none
O=c1oc2cc(O)ccc2c2ccccc12	PrPC TRFRET 28 | PrPC confirm 33 | LD9 tox inactive
CCCCCN1C(=O)c2cc(OC)ccc2[C@@]2(C(=O)OCC)Cc3cc(Cl)ccc3[C@@H]12	PrPC TRFRET 33 (no result: GDH-TPI counter, Mtb FBA inh, BJeLR viability, PrP 5UTR inh, PfHsp40 yeast) | PrPC confirm 47 | LD9 tox 99
O=C(Nc1nc(-c2ccccn2)cs1)c1ccc(F)c(S(=O)(=O)N2CCOCC2)c1	PrPC TRFRET 27 (no result: BJeLR viability) | PrPC confirm 33 | LD9 tox 18
COC(=O)[C@]12C[C@H](CC(=O)NCC3CCCCC3)C(=O)N(Cc3cccc4ccccc34)C1=C[C@H](COCc1ccccc1)O[C@@H]2C	none (no result: GDH-TPI counter, Mtb FBA inh, BJeLR viability, PrP 5UTR inh, PfHsp40 yeast)
COc1ccc(-c2nc3c(C)cc(Br)cn3c2CC(C)(C)C)cc1OC	PrPC TRFRET 41.9 (no result: GDH-TPI counter, BJeLR viability, PrP 5UTR inh, PfHsp40 yeast) | PrPC confirm 51.8 | LD9 tox inactive
CCO[C@H]1OC(C(=O)Nc2ccccc2)=C[C@@H](c2ccc(C(F)(F)F)cc2)[C@@H]1CCCO	PrPC TRFRET 31 | PrPC confirm inactive | LD9 tox inactive
CN(CC#Cc1ccccc1)C(N)=NC(=O)/C=C/c1cccc(C(F)(F)F)c1	none (no result: GDH-TPI counter, Mtb FBA inh, BJeLR viability, PrP 5UTR inh, PfHsp40 yeast)
NC(=O)c1nnn(Cc2cc(Cl)c(C(=O)c3ccc(Cl)cc3)c(Cl)c2)c1N	PrPC TRFRET 35 (no result: GDH-TPI counter, Mtb FBA inh, BJeLR viability, PrP 5UTR inh, PfHsp40 yeast) | PrPC confirm 28 | LD9 tox inactive
CCc1cccc(NC(=O)c2cc(S(=O)(=O)N(C)C)ccc2N2CCCC2)c1	PrPC TRFRET 30 | PrPC confirm 36 | LD9 tox inactive
Cc1nn(C(C)C(=O)O)c(=O)c2c1sc1ccccc12 (stereo not given)	PrPC TRFRET 45 | PrPC confirm 60 | LD9 tox inactive
CN(C(=O)COC(=O)c1ccccc1Nc1ccccc1)c1c(N)n(Cc2ccccc2)c(=O)[nH]c1=O	PrPC TRFRET 29 | PrPC confirm 38 | LD9 tox inactive
Cc1ccc(C(=O)Nc2nc(COc3ccccc3)cs2)s1	PrPC TRFRET 30 | PrPC confirm inactive | LD9 tox inactive
COc1ccc(NS(=O)(=O)c2ccc(-c3cnc(C4CC4)o3)cc2)cc1OC	PrPC TRFRET 31.6 | PrPC confirm inactive | LD9 tox 23.0
CCc1cc2c(=O)c(-c3ccc4c(c3)OCCO4)coc2cc1OS(C)(=O)=O	PrPC TRFRET 36 | PrPC confirm 31 | LD9 tox inactive
Cc1cc(-c2cccc(Br)c2)c(C#N)c(N)n1	PrPC TRFRET 44 (no result: BJeLR viability) | PrPC confirm 42 | LD9 tox inactive
CNC(=O)CN(c1ccc(Oc2ccccc2)cc1)S(=O)(=O)c1ccc(C)cc1	none
Cc1cc(C)nc(SCC(=O)Nc2ccnc3ccccc23)n1	PrPC TRFRET 46 | PrPC confirm 43 | LD9 tox 16
COc1ccc(C(C(=O)NC2CCCC2)N(C(=O)c2snc(-c3ccc(F)cc3)c2N)c2ccc(OC)cc2)cc1 (stereo not given)	PrPC TRFRET 46 | PrPC confirm 60 | LD9 tox inactive
CN(C)CCNC(=O)c1cc2sc3ccccc3c2s1	none
O=C(O)c1cc(O)c2c(c1)[C@H]([C@H]1c3cc(C(=O)O)cc(O)c3C(=O)c3c(O[C@@H]4O[C@H](CO)[C@@H](O)[C@H](O)[C@H]4O)cccc31)c1cccc(OC3O[C@H](CO)[C@@H](O)[C@H](O)[C@H]3O)c1C2=O (stereo not given in full)	PrPC TRFRET 91, PfHsp40 yeast inconclusive | PrPC confirm inactive | LD9 tox inactive
O=C(N/N=C/c1cc2c(cc1Br)OCO2)c1cc2ccccc2o1	none
CC(=O)CCSc1nnc(-c2cccc(S(=O)(=O)N3CCOCC3)c2)o1	none
CCOc1ccc(C(=O)NCC(=O)N2CCCCCCC2)cc1	none (no result: BJeLR viability)
CC(C)c1ccc(/C=N\NC(=O)c2ccc(Cn3cccn3)o2)cc1	none
COc1ccc(S(=O)(=O)N2CCC(c3nc4ccccc4o3)CC2)c(OC)c1	none (no result: GDH-TPI counter, Mtb FBA inh, BJeLR viability, PrP 5UTR inh, PfHsp40 yeast)
COc1ccc(NC(=O)c2c(N)no[n+]2[O-])cc1	PrPC TRFRET 26 | PrPC confirm 25 | LD9 tox inactive
CN(C)S(=O)(=O)c1ccc(N2CCCC2)c(C(=O)Nc2nccs2)c1	PrPC TRFRET 52 (no result: BJeLR viability) | PrPC confirm 54 | LD9 tox inactive
N#CCSc1nnc(-c2ccccc2)c(-c2ccccc2)n1	none
CC(=O)N1CCN(C(=O)CCNS(=O)(=O)c2ccccc2)CC1	none (no result: BJeLR viability, PrP 5UTR inh)
C[C@@H]1C[C@H]2O[C@@H]2/C=C\C=C\C(=O)Cc2cc(O)cc(O)c2C(=O)O1	PrPC TRFRET 81 (no result: GDH-TPI counter, Mtb FBA inh, BJeLR viability, PrP 5UTR inh, PfHsp40 yeast) | PrPC confirm 48 | LD9 tox 61
O=c1[nH]cnc2c1ccn2C1OC(CO)C(O)C1O (stereo not given)	none (no result: BJeLR viability)
COc1cc(NC(=S)Nc2ccc(N(C)C(C)=O)cc2)cc(OC)c1	none
COCc1cc(C)c(C#N)c(=S)[nH]1	none (no result: PrPC TRFRET)
CCCCN1CCN(C(=O)Cn2c(=O)c3ccccc3n(CC)c2=O)CC1	none (no result: GDH-TPI counter, Mtb FBA inh, BJeLR viability, PrP 5UTR inh, PfHsp40 yeast)
O=C(Cc1ccc(Cl)c(Cl)c1)Nc1ccc(S(=O)(=O)Nc2ccon2)cc1	none (no result: GDH-TPI counter, Mtb FBA inh, BJeLR viability, PrP 5UTR inh, PfHsp40 yeast)
Cc1sc2ncnc(N3CCC(C(=O)N(C)CC(=O)Nc4ccc(Cl)c(C(F)(F)F)c4)CC3)c2c1C	none
CC[C@H](CO)Nc1nc(Nc2cccc(Cl)c2)c2ncn(C(C)C)c2n1	PrPC TRFRET 25 | PrPC confirm inactive | LD9 tox 11
COc1ccc(CC(=O)Nc2ccc(N3CCN(c4ccc(OC)cc4)CC3)c(C#N)c2)cc1	PrPC TRFRET 25 | PrPC confirm 40 | LD9 tox 13
CC(C)(C)OC(=O)N[C@@H]1C=CC(=O)C1	none (no result: GDH-TPI counter, Mtb FBA inh, BJeLR viability, PrP 5UTR inh, PfHsp40 yeast)
CNC(=O)[C@@H](NC(=O)[C@H](CC(C)C)[C@H](O)C(=O)NO)C(C)(C)C	PrPC TRFRET 61 (no result: GDH-TPI counter, Mtb FBA inh, BJeLR viability, PrP 5UTR inh, PfHsp40 yeast) | PrPC confirm 65 | LD9 tox inactive
O=C1NCCc2cc3c(cc21)OCO3	none
Clc1cccc(Nc2ncnc3ccc(Br)cc23)c1	PrPC TRFRET 63, PfHsp40 yeast inconclusive | PrPC confirm 76 | LD9 tox inactive

Source: PubChem BioAssay
